AddAB inh: less growth of phage-infected E. coli with AddAB. E. coli expressing H. pylori AddAB, absorbance growth. inhibition, % at 11.9 µM. actives 0.29% (n = 330,000); in the data active = inhibition above about 12%;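 also: 0% = vehicle wells of infected cells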
E coli growth-1: counter-screen for AddAB inhibitors: E. coli growth inhibition; E. coli V3065 growth, OD600 absorbance, 18 h; inhibition, % at 11.9 µM; actives 0.27% (n = 330,000);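 active = inhibition above the campaign's mean inhibition across all tested compounds plus 3 SD, cut at about 9.9% in these data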;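 also: uninfected addAB+ strain grown without phage in ampicillin broth; 0% = DMSO wells and 100% = ciprofloxacin 0.95 µg/ml wells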
E coli growth-2: E. coli growth inhibition; Escherichia coli growth, OD600, 23 h; active compounds read low; actives 0.21% (n = 330,000); OD600 absorbance (concentration not given with the values);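 active = OD600 absorbance below the run mean of sample wells minus 3.6 SD, in any replicate, cut at about 0.56 in these data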
phage Ecoli inh: E. coli growth loss with phage present; growth absorbance; inhibition, % at 11.9 µM; actives 0.26% (n = 360,000); in the data active = inhibition above about 11%
Tat transport: inhibitors of E. coli Tat protein transport; E. coli MC4100 TorA-mCherry Tat export, fluorescence; inhibition, % at 10 µM; actives 0.036% (n = 340,000);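 active = mean replicate inhibition at least 50% and at least half of replicates individually reaching 50%; inconclusive = only one of the two criteria met; inactive = neither criterion met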;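 also: exported cargo escapes ClpAP degradation while cytoplasmic cargo is degraded and loses fluorescence; 0% = median of neutral control wells and 100% = median of NaSCN control wells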
AddAB conf: growth loss of T4-infected E. coli expressing H. pylori AddAB, confirmed; shares compounds with AddAB inh; actives 64% (n = 880); inhibition, % at 11.9 µM; E. coli V3065 expressing H. pylori AddAB, T4 phage, OD; T4 phage with gene 2 nonsense mutations; AID 488942;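 active = mean inhibition above a set limit taken from the earlier primary screen, cut at about 13% in these data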;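 also: higher means less bacterial growth since AddAB block lets phage replicate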
RecBCD counter: counter-screen: growth loss of RecBCD+ E. coli with mutant T4 phage. E. coli V66 + mutant T4 phage, OD growth. actives 73% (n = 880). inhibition, % at 11.9 µM. shares compounds with AddAB inh;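 active = mean inhibition above the mean of solvent-only control wells plus 3 SD, cut at about 4% in these data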;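 also: optical density read after an 18 h incubation at 37 °C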
Bact viability: counter-screen for AddAB inhibitors: inhibitors of bacterial viability; shares compounds with AddAB inh; absorbance (AddAB counterscreen); inhibition, % at 11.9 µM; actives 35% (n = 880); AID 488956; in the data active = inhibition above about 25%
RecBCD conf: growth loss of phage-infected V66 E. coli, RecBCD confirmation screen. shares compounds with phage Ecoli inh. E. coli V66 + T4 2- phage, growth OD. inhibition, % at 11.9 µM. actives 45% (n = 890). AID 651982;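 active = mean inhibition over triplicates exceeding the hit threshold derived in the original primary screen, cut at about 11% in these data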
Ecoli viability: counter-screen for RecBCD inhibitors: inhibitors of bacterial viability | shares compounds with phage Ecoli inh | E. coli viability, absorbance (OD) growth | inhibition, % at 11.9 µM | actives 29% (n = 890); in the data active = inhibition above about 20%;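 also: E. coli strain V66 grown with compound alone and no phage infection; 0% = bacteria with DMSO vehicle only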
AddAB counter: growth loss of phage-infected AddAB E. coli, RecBCD counter-screen; E. coli expressing H. pylori AddAB + T4 phage, OD growth; gene 2 mutant T4, recBCD-deleted host; actives 45% (n = 890); shares compounds with phage Ecoli inh; inhibition, % at 11.9 µM;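 active = mean inhibition above the solvent-only control wells' mean plus 3 SD, cut at about 22% in these data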;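 also: higher means less bacterial growth from phage killing when AddAB is blocked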
Starred values were filed as active, the others as inactive; u = inconclusive; x = no result given. A selection: hits, their analogues and other compounds. The true share with any hit is near 0.51%.

SMILES | AddAB inh | E coli growth-1 | E coli growth-2 | phage Ecoli inh | Tat transport | AddAB conf | RecBCD counter | Bact viability | RecBCD conf | Ecoli viability | AddAB counter
COC(=O)c1c(NC(=O)c2ccc([N+](=O)[O-])o2)sc2c1CCN(C(C)C)C2 | 101* | 100* | x | 31* | 26 | 98* | 98* | 99* | 100* | 102* | 102*
O=C(O)CC1S/C(=N/N=C/c2ccccn2)NC1=O (stereo not given) | 22* | 19* | x | 22* | -7 | 17* | 18* | 15 | 10 | 13 | 12
CCC(=O)NC(c1ccco1)c1cc(Cl)c2cccnc2c1OC (stereo not given) | 0 | -1 | 0.68 | 1 | -20 | x | x | x | x | x | x
CCN1CCN(c2cc3c(cc2F)c(=O)c(C(=O)O)cn3C2CC2)CC1 | 99* | 100* | 0.064* | 102* | 146* | 99* | 100* | 99* | 102* | 104* | 103*
O=C(Cc1ccccc1)NC(Cc1ccccc1)C(=O)O (stereo not given) | x | x | 0.71 | x | x | x | x | x | x | x | x
COc1cccc(/C=N/Nc2ncnc3scc(-c4ccccc4)c23)c1O | 15* | 17* | x | 11* | 0 | 1 | 12* | 6 | 2 | 6 | 18
C[n+]1ccn(CC(=O)c2cccs2)c1 | 4 | 3 | 0.63 | 2 | -10 | x | x | x | x | x | x
O=C(NNC(=O)C1CCN(S(=O)(=O)c2ccc(Cl)cc2)CC1)c1ccccc1O | 12* | 7 | x | 12* | -2 | 7 | 7.3* | 8 | -2 | 1 | 4
Cc1ccc(NC(=O)CCCSc2nc3ccccc3[nH]2)cc1 | 10 | 14* | 0.63 | 12* | -28 | x | x | x | 8 | 11 | 8
COc1ccc(C)cc1NC(=O)NNC(=O)c1cc2ccccc2cc1O | 16* | 15* | 0.64 | 13* | -3 | 17* | 14* | 12 | 3 | 3 | 6
O=C(NC1CC1)C1=CC(c2csc3ccccc23)CC(OCCCCO)O1 (stereo not given) | x | x | 0.66 | x | x | x | x | x | x | x | x
Nc1nc(=S)c2[nH]cnc2[nH]1 | 92* | 77* | x | 66* | -26 | 91* | 60* | 74* | 57* | 67* | 84*
N#Cc1ccc(C23CC4(C2)C(CN(CC2CCCCC2)C4c2ccccc2)C3c2ccc(Cl)nc2)cc1 (stereo not given) | x | x | 0.71 | x | x | x | x | x | x | x | x
O=C(Cc1ccc2c(c1)OCO2)NN=Cc1ccc([N+](=O)[O-])o1 | 27* | 9.9* | 0.54 | 13* | -3 | 99* | 8.4* | 23 | 7 | 6 | 37*
CN(C)CCOc1ccc(-c2c(-c3ccsc3)sc3ccccc23)cc1 | -1 | -2 | x | 2 | 9 | x | x | x | x | x | x
CC(C)Oc1ccc(Cc2cnc(N)nc2N)cc1 | 12* | 9 | 0.046* | 12* | 5 | 53* | 14* | 12 | 11* | 7 | 12
CCC1(CC)C(=O)C2=C3C(CC(C(=O)OC)CC(C(=O)OC)C31)C1C(=O)N(c3ccccc3)C(=O)C1C2C (stereo not given) | x | x | 0.64 | x | x | x | x | x | x | x | x
O=c1c2cc(Br)ccc2nc(-c2cccc(C(F)(F)F)c2)n1O | 16* | 16* | 0.71 | 17* | -13 | 8 | 16* | 5 | 8 | 11 | 17
O=c1c(=Cc2ccccc2)sc2nnc(-c3cccs3)n12 | x | x | 0.68 | x | x | x | x | x | x | x | x
Cc1ccc(NC(=O)c2ccc(-n3cccn3)c([N+](=O)[O-])c2)cc1 | 5 | 0 | 0.66 | 2 | -2 | x | x | x | x | x | x
CCCCC(=O)NC(c1ccco1)c1cc(Cl)c2cccnc2c1O (stereo not given) | 16* | 24* | 0.71 | 21* | 2 | 18* | 18* | 15 | 10 | 12 | 15
COc1ccc2c(c1)OCC1C2N2C(=O)c3cc(Cl)ccc3NC(=O)[C@@]2(C)C1c1ccccc1 (stereo not given in full) | x | x | 0.7 | x | x | x | x | x | x | x | x
Cc1ccc(C(=O)N/N=C\c2ccc(-c3ccc([N+](=O)[O-])cc3)o2)cn1 | 0 | 0 | x | 4 | 1 | x | x | x | x | x | x
O=C(COC(=O)c1ccc([N+](=O)[O-])s1)c1ccc[nH]1 | 12* | 9 | x | 3 | -9 | 68* | 3 | 10 | x | x | x
N=C(N)SCc1ccc(Cl)cc1Cl | 82* | 68* | 0.12* | 72* | -6 | 86* | 66* | 89* | 68* | 69* | 90*
SMILES | AddAB inh | E coli growth-1 | E coli growth-2 | phage Ecoli inh | Tat transport | AddAB conf | RecBCD counter | Bact viability | RecBCD conf | Ecoli viability | AddAB counter
O=C1C2CCCN2C(c2ccc(F)c(F)c2)N1c1cccc(Cl)c1 (stereo not given) | 2 | 1 | 0.72 | 0 | -7 | x | x | x | x | x | x
Nc1ccc(S(=O)(=O)Nc2nccs2)cc1 | 29* | 15* | 0.65 | 12* | 2 | 10 | 5.5* | 16 | 6 | 4 | 27*
CC(=O)Oc1cc2cccc(OC(C)=O)c(=O)c2c(OC(C)=O)c1OC(C)=O | 18* | 14* | 0.64 | x | 0 | 25* | 19* | 15 | x | x | x
S=C(NCC1CCCCC1)Nc1ccc(Oc2ccccc2)cc1 | 3 | 3 | 0.69 | 8 | -10 | x | x | x | x | x | x
O=C(CSc1nnc(-c2ccccc2O)n1Cc1ccccc1)NNC(=O)c1ccccc1O | 25* | 14* | 0.6 | 13* | 18 | 5 | 5.9* | 5 | 4 | 5 | 8
CCOC(=O)c1cccc(NC(=S)N2CCN(c3ncc4c(=O)c(C(=O)O)cn(CC)c4n3)CC2)c1 | 7 | 6 | 0.68 | 5 | 9 | x | x | x | x | x | x
C/C(=N\Nc1ccc2nncn2n1)c1ccccn1 | 31* | 27* | x | 32* | x | 22* | 29* | 19 | 18* | 27* | 21
Nc1c(Cl)ncnc1N/N=C/c1ccc2ccccc2n1 | 27* | 24* | x | 26* | -2 | 23* | 18* | 21 | 11* | 12 | 20

Source: PubChem
